# Shiga inhibitor: blocks Shiga toxin action in Vero cells; hit rate 9.2% among 290,000; Vero cells, Shiga toxin protein synthesis inhibition reporter; inhibition, % at 38.7 µM; AID 2315; in the data active means inhibition mostly above about 28%, no sharp cut-off; inactive means mostly below about 43%; further: 0% is about no effect
# Pf growth 96h: P. falciparum growth inhibition at 96 hour, primary screen for plastid delayed-death inhibitors; P. falciparum luciferase reporter growth, 96 h; Potency, µM (doses to about 28.7 µM), without a hit: top-dose activity change, negative = inhibition, usual class: inhibitors; hit rate 6.9% among 320,000; further: potency means the concentration at half of the fitted maximal effect; on the % scale 0 is the no-effect control and ±100 the full control effect
#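 Cell-based qHTS: luciferase-tagged P. falciparum in erythrocytes (2% hematocrit, 0.05% parasitemia final) incubated with compounds for 96 hours, 37 C, 5% CO2; luciferase detection reagent then added and luminescence measured.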
# Pf growth 48h: inhibits P. falciparum growth in the first generation, 48 h | P. falciparum luciferase growth in erythrocytes, 48 h | Potency, µM (doses to about 28.7 µM), for inactives: at the highest dose activity change, negative = inhibition, usual class: inhibitors | hit rate 5.9% among 310,000 | AID 504832; further: potency means the concentration at half of the fitted maximal effect; on the % scale 0 is the no-effect control and ±100 the full control effect
#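 Luciferase-expressing P. falciparum in infected erythrocytes (2% hematocrit, 0.1% parasitemia final) in RPMI 1640/0.5% Albumax were exposed to compound for 48 hours at 37 C, 5% CO2; growth read as luminescence.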
# LmPK inh: LmPK (Leishmania mexicana) enzyme inhibition | Q27686 | purified LmPK, Kinase-Glo ATP luminescence, 1 h | Potency, µM (top dose mostly 57.5 µM), for the others: top-dose activity change, negative = inhibition, actives largely listed as inhibitors | hit rate 0.37% among 290,000 | AID 1721; further: potency means the concentration at half of the fitted maximal effect; on the % scale 0 is the no-effect control and ±100 the full control effect
# Target sequence (Q27686 whole entry, looked up): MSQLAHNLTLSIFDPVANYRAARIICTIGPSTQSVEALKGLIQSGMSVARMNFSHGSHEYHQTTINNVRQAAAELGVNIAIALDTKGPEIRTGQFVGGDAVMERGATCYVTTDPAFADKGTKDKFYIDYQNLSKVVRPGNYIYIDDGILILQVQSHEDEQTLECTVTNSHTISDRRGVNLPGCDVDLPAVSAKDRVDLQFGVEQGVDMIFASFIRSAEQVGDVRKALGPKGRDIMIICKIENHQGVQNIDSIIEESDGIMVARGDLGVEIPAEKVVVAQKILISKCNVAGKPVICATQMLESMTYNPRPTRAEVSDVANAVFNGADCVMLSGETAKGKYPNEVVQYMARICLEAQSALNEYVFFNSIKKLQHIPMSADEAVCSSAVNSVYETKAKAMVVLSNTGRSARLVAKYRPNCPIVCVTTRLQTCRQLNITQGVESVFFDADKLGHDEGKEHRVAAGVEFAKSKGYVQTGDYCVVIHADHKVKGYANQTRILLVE
#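 Purified LmPK (0.1 nM) converted ADP (0.1 mM) to ATP with PEP (0.5 mM) in imidazole buffer pH 7.2 with KCl and MgCl2, 1 h at room temperature. ATP was read by Kinase-Glo luminescence; data normalized to uninhibited and no-enzyme controls.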
# CHX counter: affects cycloheximide protein synthesis inhibition readout, counter-screen | AID 2314 | max response, % | cell reporter, cycloheximide protein synthesis inhibition counterscreen | hit rate 12% among 300,000; in the data active means max response mostly above about 13%, no sharp cut-off; inactive means mostly below about 14%; further: read at 38.3 µM for the half of the compounds with a filed dose; 0% is about no effect
# * marks the source's active call; other numbers are inactive results; i = inactive; ? = inconclusive; / = no result shown; [ ] = remark or other dose. Most compounds without a hit are left out; they make up all but 22% or so of the library. Unless noted, the call rests on the fitted dose curve; in most records, active means well fitted inhibition curve with a large enough effect; inconclusive means small, poorly fitted or top-dose-only effect, or another doubt; inactive means no such curve, though single readings can be large or run the other way.
SMILES,Shiga inhibitor,Pf growth 96h,Pf growth 48h,LmPK inh,CHX counter
O=C(NNc1nc2ccccc2s1)Nc1ccc(F)cc1,84.9*,131.9%,92.8%,0.4%,61.8*
COc1ccc2[nH]c(C)c(C(=O)CN3CCN(C(=O)c4ccco4)CC3)c2c1,-11.8,/,?,0.7%,14.1
COc1cc2c(c(O)c1OC)-c1c(cc(OC)c(OC)c1OC)C[C@@H](C)[C@@H](C)C2,-13.7,?,13.1µM*,6.6%,2.1
O=c1c2[nH]c3ccc(F)cc3c2ncn1CCC1=CCCCC1,13.7,17.0%,82.8%,0.1%,7.6
CC(=O)N(CCc1ccccc1)Cc1cc2ccc(C)c(C)c2[nH]c1=O,/,?,32.3%,7.7%,-1.3
c1csc(-c2noc(CN3CCc4sccc4C3)n2)c1,39.3*,0.2%,36.6%,7.8%,34.3*
Cn1cc(Br)c(C(=O)Nc2sc3c(c2C(N)=O)CCC3)n1,51.6*,/,31.0%,1.3%,29.7*
COC(=O)c1cc(-c2ccc(Br)cc2)on1,-2.2,159.2%,/,-3.8%,-2.7
C[C@H]1CN=C(Nc2ccccc2)N1CC1CCCCCC1,-8.4,23.5%,?,-1.9%,-3.0
CC1(NC(=O)NCCCCCCNC(=O)NC2(C)CCS(=O)(=O)C2)CCS(=O)(=O)C1 (centres undefined),-6.5,-15.1%,16.9%,-8.3%,-5.2
CCOC(=O)c1cnc2c(N=Nc3ccccc3)c(N)nn2c1N,47.8,i,102.6%,4.1%,40.9*
Cc1ccc(NC(=O)OCc2ccccc2S(C)=O)cc1 (centres undefined),38.4,?,14.6%,10.5%,30.2*
O=C(Cc1cccs1)N/N=C/C=C/c1ccccc1,58.7*,0.0%,95.6%,4.6%,25.4*
Cc1cc[n+](C2=C([O-])c3ccccc3C(=O)/C2=N\S(=O)(=O)c2cccs2)cc1C,9.9,3.29µM*,2.62µM*,-4.1%,-5.5
CC(C)(C)c1ccc(C(=O)Cn2cnnc2C#N)cc1,17.2,?,-16.7%,2.3%,9.6
COC(=O)c1ccc(SCC(=O)N2CCC(C)CC2)c([N+](=O)[O-])c1,-11.0,?,20.8%,6.3%,-4.8
Cc1ccc(/C=N\NC(=O)c2ccc3c(c2)OCO3)o1,52.7,1.31µM*,66.5%,-17.3%,36.7*
CSc1ccccc1OCc1cc(C(=O)NC2CCc3ccccc32)no1 (centres undefined),8.6,19.2%,-17.2%,-0.3%,9.5
CCOc1ccc(C2C(C#N)=C(N)SC(N)=C2C#N)cc1OCC,-8.6,1.8%,?,-16.1%,-2.8
O=C(NC1CC1)C(=O)c1c[nH]c2ccccc12,99.9*,9.6%,18.8%,-2.0%,19.1*
CCOc1ccc(NC(=O)c2cccc(-n3cccc3)c2)cc1S(=O)(=O)N1CCOCC1,/,-51.9%,?,/,/
Cc1cc2ncn(CCOc3ccccc3)c2cc1C,102.0*,47.1%,0.0%,-4.4%,50.8*
COCc1ccc(C(=O)N2CCCC(Nc3ccc(C(C)C)cc3)C2)o1 (centres undefined),1.6,9.9%,?,-0.4%,-1.7
COc1ccccc1C(=O)NCC(=O)N1CCN(c2ncccn2)CC1,/,24.7%,23.9%,/,/
O=C(NCc1ccccc1)/C(=C/c1ccco1)NC(=O)c1ccco1,-5.2,-2.4%,?,2.5%,-2.3
SMILES,Shiga inhibitor,Pf growth 96h,Pf growth 48h,LmPK inh,CHX counter
N#Cc1c(-c2ccc(F)cc2)cc(-c2cccs2)nc1SCC(=O)O,2.9,17.0%,/,-1.9%,-10.9
CC1(c2nnc(-c3ccc(F)cc3)o2)CC(c2ccc(Cl)cc2)=NO1 (centres undefined),-3.3,75.8%,58.5%,9.8%,-5.2
CCOC(=O)c1cc(C#N)c(N2CCN(C(=O)c3cccc(C(F)(F)F)c3)CC2)nc1C(F)(F)F,-18.0,?,5.86µM*,1.5%,-1.6
Cc1csc(NC(=O)CSc2nc(C)cs2)n1,25.1,/,15.6%,-0.2%,17.0*
CCn1cc(S(=O)(=O)Nc2cc(F)ccc2C)cn1,-0.9,-15.5%,20.1%,6.6%,0.9
COc1ccc(OC)c(CNC(=O)Cc2c(C(=O)O)[nH]c3ccccc23)c1,-7.9,9.28µM*,0.6%,0.0%,0.8
COc1cccc(N2CCN(C(=O)c3cccn4c(=O)c5c(C)c(C)sc5nc34)CC2)c1,11.0,?,3.5%,-0.3%,7.7
CC1Cn2c(nnc2-c2cccc(Cl)c2)S1 (centres undefined),-1.7,?,7.2%,0.9%,-2.4
Cc1cccc(N2CCN(C(=O)Cn3cccc3C(=O)c3ccccc3)CC2)c1C,-10.6,/,/,2.5%,-5.4
COc1ccc(/C=C2\CCc3ccccc3C2=O)cc1Cn1nc(C)cc1C,43.7,1.7%,/,2.0%,21.2*
Cc1ccc(N2C(=O)CC2(C#N)c2ccc(OCc3ccccc3)cc2)cc1 (centres undefined),-4.8,?,/,2.1%,-2.1
C/C=C1\COC(C(=O)NCCN2CCOCC2)(C(F)(F)F)C=C1C=C1CCCCC1 (centres undefined),-11.4,/,/,/,-7.0
Cc1ccc(NC(=S)Nc2ccc3cn[nH]c3c2)cc1,33.5,55.8%,12.3%,1.7%,17.9*
CCC(C)(C)n1nnnc1C(c1cccs1)N1CC=C(c2ccc(F)cc2)CC1 (centres undefined),-12.5,?,7.38µM*,0.3%,-4.8
O=C(N/N=C/c1ccncc1)C12CC3CC(CC(C3)C1)C2,23.4,13.3%,2.8%,-8.0%,3.4
O=C(CC1Nc2ccccc2NC1=O)c1ccccc1 (centres undefined),46.2,?,/,0.5%,31.3*
COC(=O)CNC(=O)/C=C/c1ccc(OC)cc1,56.9*,140.3%,3.5%,-6.1%,27.4*
COC(=O)c1ccc(C2/C(=C(\O)c3ccc(OC)c(C)c3)C(=O)C(=O)N2c2cc(C)on2)cc1 (centres undefined),-17.6,0.3%,41.7%,3.9%,-2.3
CC(C(=O)N1CCN(C(=O)c2ccco2)CC1)n1sc2ccccc2c1=O (centres undefined),14.5,43.8%,?,0.3%,19.6
CN(C(=O)COC(=O)c1ccccc1SCC(=O)N1CCCC1)C1CCS(=O)(=O)C1 (centres undefined),-13.4,19.5%,14.5%,-1.3%,-3.1
COC(=O)CC(c1ccc(OC)c(OC)c1)c1ccc(OC)c(OC)c1,-15.7,75.9%[5.75 µM],0.5%,4.9%,6.2
CCn1ccnc1CN(C)Cc1cn(C)nc1-c1ccccc1F,16.2,9.28µM*,-4.2%,1.8%,-2.4
COc1cccc(/C=N/NC(=O)c2cnccn2)c1,86.0*,0.0%,36.8%,-15.0%,75.4*
CC(c1ccccc1)C(Cc1nc2ccccc2[nH]1)c1nc2ccccc2[nH]1 (centres undefined),-3.1,-17.3%,7.38µM*,7.5%,-1.5
CC(=O)O[C@H]1C[C@@]2(C)[C@@H](C[C@@H](O)[C@H]3[C@@]4(C)CC[C@@H](O)[C@@H](C)[C@@H]4CC[C@@]32C)/C1=C(\CCC=C(C)C)C(=O)O,/,?,11.7µM*,/,/
Cc1onc(-c2ccccc2Cl)c1C(=O)O/N=C(\N)c1ccc([N+](=O)[O-])o1,6.9,14.7µM*,3.7µM*,7.2%,1.4
CC(C)CCNC(=O)CCS(=O)(=O)c1cccc2nonc12,-13.8,11.7µM*,3.8%,-2.5%,5.0
Cc1ccc(-n2[nH]c(C)c(C=NCc3ccncc3)c2=O)cc1,52.9*,10.7%,0.0%,-14.2%,38.8*
Cc1cc(C)cc(CSc2ccc(S(=O)(=O)N3CCCC3)cn2)c1,/,9.28µM*,9.28µM*,/,/
Cc1cccc(C)c1OCc1cc(C(=O)N2CCN(c3ccccc3)CC2C)no1 (centres undefined),26.0,22.7%,5.9%,-2.8%,15.9*

# Screening data deposited in PubChem by National Center for Advancing Translational Sciences (NCATS).
